Results reported in PubChem BioAssay AID2314 (National Center for Advancing Translational Sciences (NCATS), 2010).
Hit rate of the full screen: of about 300,000 compounds, about 37,000 (12%) were called active. No stated cut-off is given here; in the data, active means max response mostly above about 13% (no sharp cut-off); inactive means mostly below about 14%. For the sample, actives were picked, then their nearest neighbours and some compounds at random.

test: Cycloheximide Counterscreen for Small Molecule Inhibitors of Shiga Toxin; details: cell reporter, cycloheximide protein synthesis inhibition counterscreen; hits give high values; further: read at 38.3 µM for the half of the compounds with a filed dose; 0% is about no effect

| SMILES | max response |
| --- | --- |
| CCOC(=O)C1(Cc2ccccc2C)CCCN(C(=O)CCc2c(C)noc2C)C1 (configuration not stated) | 9.83% (inactive) |
| O=C(/C=C/c1ccc(F)cc1)NC(=S)NNC(=O)c1cccnc1 | -1.85% (inactive) |
| CC1(C)Cc2c(cnn2-c2cccc(F)c2)C(NC(=O)c2cc[n+]([O-])cc2)C1 (configuration not stated) | -3.06% (inactive) |
| O=C(Nc1cccc2ccccc12)N1CCC2(CC1)OCCO2 | 22.3% (active) |
| O=C(c1ccccc1)N1N=C(c2ccccc2O)CC1c1ccc(Br)cc1 (configuration not stated) | 3.47% (inactive) |
| O=C(NCC(=O)N(Cc1cccs1)C(C(=O)NC1CCCCC1)c1ccco1)c1cccs1 (configuration not stated) | -2.31% (inactive) |
| CC(=O)Nc1ccccc1OC(=O)N1CCOCC1 | 11.6% (inactive) |
| Cc1ccc(NC(=O)c2ccn(C(=O)Nc3ccccc3)n2)c(C)c1 | 43.3% (active) |
| C/C(=N/OC(=O)c1cccc(C(F)(F)F)c1)c1cnccn1 | -2.87% (inactive) |
| CC1(C)CC(=O)CC2(C1)NCC(c1ccccc1Cl)c1c2[nH]c2ccccc12 (configuration not stated) | 2.51% (inactive) |
| COCCSc1nnc(NC(=O)CCS(=O)(=O)Cc2ccccc2)s1 | -1.53% (inactive) |
| COCCN(C(=O)CCC(=O)Nc1nccs1)C(C(=O)NCCC(C)C)c1ccc(F)cc1 (configuration not stated) | -2.06% (inactive) |
| Cc1ccc(CNC(=O)CN2CCN(Cc3ccc(Cl)cc3)C2=O)cc1 | -4.69% (inactive) |
| COc1ccc(NC(=O)CCC(=O)Nc2cc(OC)c(NC(=O)c3ccco3)cc2OC)c(OC)c1 | -4.97% (inactive) |
| O=C(c1ccc(-c2ccccc2)cc1)C1CCCN(C(=O)c2cncs2)C1 (configuration not stated) | -0.779% (inactive) |
| COc1cccc(OCC(=O)Nc2ccccc2C(N)=O)c1 | 34.1% (active) |
| CCc1ccccc1NC(=S)Nc1cc(OC)c(NC(=O)C(C)C)cc1OC | -6.46% (inactive) |
| COC(=O)Cn1cc(/C=C/[N+](=O)[O-])c2ccccc21 | 0.349% (inactive) |
| CN(C)CCCN=Cc1c(O)n(Cc2ccco2)c(=O)[nH]c1=O | 8% (inactive) |
| COc1ccc(NC(=O)c2cc(-c3ccc(C)cc3)on2)cc1 | 2.42% (inactive) |
| COC(=O)c1ccc(OCC(=O)NC(C)(C)C)cc1 | 31.4% (active) |
| O=C(CSc1nc2ccccc2o1)N1CCN(c2ccc(Cl)cc2)CC1 | 3.68% (inactive) |
| Cc1nonc1NC(=O)CSc1nc2ccccc2cc1C#N | 29.2% (inactive) |

| SMILES | max response |
| --- | --- |
| O=C(CSc1nnnn1C1CCCC1)Nc1ccc2c(c1)OCCO2 | 20.7% (active) |
| O=C(CN1C(=O)COc2ccccc21)Nc1ccc(F)cc1 | 44.7% (active) |
| CCCc1nnc(SCC(=O)N2C(C)CCCC2C)n1CC (configuration not stated) | 7.27% (inactive) |
| CCOC(=O)CNC(=O)/C=C/c1c(Cl)cccc1Cl | -3.14% (inactive) |
| Cc1ccc(NC(=O)C(CC(=O)O)C2CCCO2)c(C)c1 (configuration not stated) | -2.11% (inactive) |
| C=CCNC(=O)c1ccc(C)c(Br)c1 | 5.91% (inactive) |
| COc1ccc(/C=C(/NC(=O)c2ccco2)C(=O)Nc2ccc(C(C)=O)cc2)cc1 | 2.87% (inactive) |
| O=C(c1cnn(-c2ccc(Cl)cc2)c1)c1ccccc1O | 60.1% (active) |
| CC1=C(/C=C/C(C)=C/C=C/C(C)=C/C=C/C=C(C)/C=C/C=C(C)/C=C/C(=O)[C@]2(C)C[C@@H](O)CC2(C)C)C(C)(C)C[C@H](O)C1 | 9.8% (inactive) |
| CCOC(=O)N1CCN(C(=O)C2CCN(S(=O)(=O)c3cc(Cl)ccc3OCC)CC2)CC1 | 11.3% (inactive) |
| COC(=O)c1ccccc1NC(=O)C1(S(=O)(=O)c2ccc(Cl)cc2)CC1 | -5.97% (inactive) |
| Nc1cccc(CCc2nc3ccccc3[nH]2)c1 | 24% (active) |
| COc1ccccc1/C=N/N1CCN(Cc2ccccc2Cl)CC1 | 1.31% (inactive) |
| COc1ccc(C2=NN(c3ccccc3)C(c3cccs3)C2)cc1 (configuration not stated) | 0.803% (inactive) |
| O=C(CNC(=O)c1cccnc1)N/N=C/c1cccnc1 | -3.21% (inactive) |
| CC(C)(C)c1ccc(C(CC(=O)O)NS(=O)(=O)Cc2ccccc2)cc1 (configuration not stated) | -5.97% (inactive) |
| COc1ccc(S(=O)(=O)N2CCCCCC2)cc1C(=O)OCC(=O)Nc1cc(C)on1 | -1.32% (inactive) |
| CCC(=O)Nc1ccc(C(=O)NNC(=O)c2ccc(Cl)cc2)cc1 | -0.754% (inactive) |
| O=C(COc1ccc(Cl)cc1)NCCSc1ccccc1 | -2.45% (inactive) |
| Cc1ccc(Sc2cc(C(=O)c3ccccc3C(=O)O)ccc2[N+](=O)[O-])cc1 | -4.78% (inactive) |
| CCCCCCCCCCOC(=O)Cn1c(COc2ccc(C)cc2)[n+](C)c2ccccc21 | -4.67% (inactive) |
| O=S(=O)(c1cccs1)N1CCc2ccccc2C1 | -2.33% (inactive) |
| Cc1cn(C2OC[C@@H](O)[C@@H]2CO)c(=O)[nH]c1=O (some centres not stated) | -1.7% (inactive) |

| SMILES | max response |
| --- | --- |
| CCOC(=O)c1cccc(NC(=O)CCc2nnc3ccc(N4CCOCC4)nn23)c1 | 0.592% (inactive) |
| CNC(=O)c1sc(NCc2ccccc2OC)nc1C | -3.72% (inactive) |
| CCC(CC)C(=O)Nc1c2c(nn1-c1ccc(C)cc1)CS(=O)(=O)C2 | -1.32% (inactive) |
| Nc1ccc(C(=O)Nc2ccccc2N)cc1 | 5.95% (inactive) |
| Cc1ccc(CN(Cc2cccnc2)C(=S)Nc2cc(Cl)ccc2C)cc1 | -1.05% (inactive) |
| Cc1ccc(C(=O)NCC(=O)OCc2nnc(-c3ccccc3)o2)cc1 | 23.8% (active) |
| COC(=O)c1ccc(NCC(=O)N2CCCCCC2)cc1 | 19.4% (active) |
| CCOC(=O)C(NC(C)=O)C(=O)Nc1ccc(OC)cc1 (configuration not stated) | -2.02% (inactive) |
| c1csc(-c2nnc(COc3ccc4c(c3)OCO4)o2)c1 | 43% (active) |
| COc1ccc(O)c(C(=O)c2cnc3c(c2)c(-c2ccc(F)cc2)c(C#N)c(=O)n3C)c1 | 11.3% (inactive) |
| CCC(C)NCCOCCOc1ccc(Br)cc1C (configuration not stated) | -2.66% (inactive) |
| CCCSc1nc(NCc2ccco2)c2c3c(sc2n1)COC(C)(CC)C3 (configuration not stated) | 24.2% (inactive) |
| CNC(=O)c1sc(Nc2ccc(OCc3ccccc3)cc2)nc1C | 10.4% (inactive) |
| CSc1nc(C)cc(SC(C(C)=O)C(=O)Nc2ccccc2)n1 (configuration not stated) | 31.9% (active) |
| NC1=NC[C@@H](Cc2ccc(O)cc2)N1CC1CCCCC1 | -4.36% (inactive) |
| COc1ccc(C2CC(c3ccccc3)=NN2C(=O)COC(=O)COc2ccccc2)cc1 (configuration not stated) | 2.88% (inactive) |
| COc1ccc(-c2cn3cccnc3n2)cc1 | 23.9% (active) |
| Clc1ccc(-c2nnc(SCc3nc4ccccc4s3)o2)cc1 | 31.5% (active) |
| CC12COC3(C(=O)Nc4ccc(Cl)cn4)CC1CCC32C (configuration not stated) | -1.53% (inactive) |
| COc1cccc(NC(=O)CSc2nnc(Cc3ccc(OC)c(OC)c3)o2)c1 | -3.54% (inactive) |
| Fc1cccc(Cl)c1COc1ccc(-c2nnco2)cc1 | 24.9% (inactive) |
